About 8,800 targets were measured; listed, in parts, are those with a hit and a random draw of the rest. About 0.5% of all pairs of compound and target were hits. A number with no mark means an inactive call.
What was measured:
Assay in all cases: log2 fold change, soluble protein after heating vs DMSO (PISA); higher = thermal stabilisation; K562 lysate, 10 uM; active = over 0.2 and 3.5 SD of the protein, either way, in both replicates (recomputed)
erlotinib = compound: C#Cc1cccc(Nc2ncnc3cc(OCCOC)c(OCCOC)cc23)c1 [erlotinib]
Procedure, shortened: (§1)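 The values are log-two fold changes in thermal stability compared with solvent controls and come from duplicates. They were obtained by TMTpro 16plex LC-MS/MS, with channel sums equalised, on the supernatant after 21,000xg for 90 min. That supernatant came from crude K562 extract at 1 mg/mL protein treated with 10 μM compound for 30 min, heated for 3 min across 48°C-58°C, pooled and brought to 0.5% NP-40 at 4°C.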

[1] = compound: C/C(=N\NC(=O)C1=CC(=CC=C1)S(=O)(=O)N2CCOCC2)/C3=C(C=CC(=C3)Cl)O
Procedure, shortened: as §1

[2] = compound: C1=CC(=CC=C1C2=NC3=C(N2)C=C(C=C3)C(=O)N)OC4=CC=C(C=C4)Cl
Procedure, shortened: as §1

[3] = compound: C1=CC2=C(C=CC(=C2)/C=C\3/C(=O)NC(=NCC4=CC=CS4)S3)N=C1
Procedure, shortened: as §1

[4] = compound: C1=CC2=NC=CN=C2C=C1/C=C/3\C(=O)NC(=O)S3
Procedure, shortened: as §1

[5] = compound: C1=CC=C(C=C1)C2=NC(=C(N2)C3=CC=NC=C3)C4=CC(=C(C=C4)Cl)O
Procedure, shortened: as §1

[6] = compound: C1=CC=C2C(=C1)C3=NNC4=CC=CC(=C43)C2=O
Procedure, shortened: as §1

[7] = compound: C1CCN(C1)C(=O)NC2=CC=CC(=C2)NC3=NC=C(C(=N3)NCCC4=CN=CN4)Br
Procedure, shortened: as §1

[8] = compound: C1CN(CCC1(CC2=CC=C(C=C2)Cl)N)C3=NC=NC4=C3C=CN4
Procedure, shortened: as §1

IRAK-1-4 Inhibitor I = compound: C1COCCN1CCN2C3=CC=CC=C3N=C2NC(=O)C4=CC(=CC=C4)[N+](=O)[O-] [IRAK-1-4 Inhibitor I]
Procedure, shortened: as §1

Chain of UniProt Q9NSK0 (Q9NSK0 whole entry, looked up): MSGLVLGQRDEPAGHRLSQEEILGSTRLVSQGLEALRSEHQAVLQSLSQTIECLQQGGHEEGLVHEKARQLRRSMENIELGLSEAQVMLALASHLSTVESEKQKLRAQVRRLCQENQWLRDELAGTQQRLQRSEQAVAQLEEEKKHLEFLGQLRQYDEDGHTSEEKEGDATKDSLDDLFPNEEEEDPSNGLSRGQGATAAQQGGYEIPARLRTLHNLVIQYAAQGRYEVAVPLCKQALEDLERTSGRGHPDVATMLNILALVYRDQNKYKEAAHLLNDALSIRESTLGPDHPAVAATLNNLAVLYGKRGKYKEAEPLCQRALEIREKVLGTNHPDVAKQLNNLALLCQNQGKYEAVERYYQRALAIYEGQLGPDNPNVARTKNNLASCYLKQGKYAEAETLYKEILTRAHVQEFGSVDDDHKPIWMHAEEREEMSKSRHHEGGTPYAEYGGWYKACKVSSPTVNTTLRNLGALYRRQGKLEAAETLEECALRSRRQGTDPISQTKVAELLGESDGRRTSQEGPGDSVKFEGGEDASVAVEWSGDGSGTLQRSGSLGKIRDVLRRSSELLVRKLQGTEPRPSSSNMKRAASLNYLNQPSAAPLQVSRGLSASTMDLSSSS
Chain of UniProt Q99797 (Q99797 whole entry, looked up): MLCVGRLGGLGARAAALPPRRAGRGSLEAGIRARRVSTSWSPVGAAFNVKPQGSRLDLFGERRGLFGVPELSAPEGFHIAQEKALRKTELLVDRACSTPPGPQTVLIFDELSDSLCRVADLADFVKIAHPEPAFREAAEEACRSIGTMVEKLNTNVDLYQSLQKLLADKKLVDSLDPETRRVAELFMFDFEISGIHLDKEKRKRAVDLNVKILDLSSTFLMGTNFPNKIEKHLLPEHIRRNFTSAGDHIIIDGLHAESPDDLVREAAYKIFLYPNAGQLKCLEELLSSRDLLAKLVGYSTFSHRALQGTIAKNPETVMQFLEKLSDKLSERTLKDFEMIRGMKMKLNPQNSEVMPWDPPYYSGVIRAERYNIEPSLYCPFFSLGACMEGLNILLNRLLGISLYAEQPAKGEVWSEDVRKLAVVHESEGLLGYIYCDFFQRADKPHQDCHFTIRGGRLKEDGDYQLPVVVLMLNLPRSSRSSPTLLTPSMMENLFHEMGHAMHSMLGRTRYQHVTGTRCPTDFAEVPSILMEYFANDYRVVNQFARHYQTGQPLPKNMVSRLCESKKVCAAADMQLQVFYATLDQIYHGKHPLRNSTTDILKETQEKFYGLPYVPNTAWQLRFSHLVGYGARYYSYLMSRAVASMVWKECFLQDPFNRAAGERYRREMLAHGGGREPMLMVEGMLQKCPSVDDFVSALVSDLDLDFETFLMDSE
Chain of UniProt Q9UBB5 (Q9UBB5 whole entry, looked up): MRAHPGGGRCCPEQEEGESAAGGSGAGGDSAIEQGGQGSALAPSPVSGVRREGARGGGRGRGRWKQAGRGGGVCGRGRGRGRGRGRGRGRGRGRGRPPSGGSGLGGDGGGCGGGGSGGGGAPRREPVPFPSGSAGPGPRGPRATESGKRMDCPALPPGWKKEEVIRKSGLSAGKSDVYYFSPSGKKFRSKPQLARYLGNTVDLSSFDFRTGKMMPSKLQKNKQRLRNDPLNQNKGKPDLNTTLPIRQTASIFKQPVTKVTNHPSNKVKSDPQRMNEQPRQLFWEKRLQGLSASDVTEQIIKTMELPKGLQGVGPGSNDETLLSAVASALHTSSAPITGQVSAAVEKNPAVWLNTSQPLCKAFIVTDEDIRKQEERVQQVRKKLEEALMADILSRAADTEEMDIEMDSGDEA
Chain of UniProt Q07866 (Q07866 whole entry, looked up): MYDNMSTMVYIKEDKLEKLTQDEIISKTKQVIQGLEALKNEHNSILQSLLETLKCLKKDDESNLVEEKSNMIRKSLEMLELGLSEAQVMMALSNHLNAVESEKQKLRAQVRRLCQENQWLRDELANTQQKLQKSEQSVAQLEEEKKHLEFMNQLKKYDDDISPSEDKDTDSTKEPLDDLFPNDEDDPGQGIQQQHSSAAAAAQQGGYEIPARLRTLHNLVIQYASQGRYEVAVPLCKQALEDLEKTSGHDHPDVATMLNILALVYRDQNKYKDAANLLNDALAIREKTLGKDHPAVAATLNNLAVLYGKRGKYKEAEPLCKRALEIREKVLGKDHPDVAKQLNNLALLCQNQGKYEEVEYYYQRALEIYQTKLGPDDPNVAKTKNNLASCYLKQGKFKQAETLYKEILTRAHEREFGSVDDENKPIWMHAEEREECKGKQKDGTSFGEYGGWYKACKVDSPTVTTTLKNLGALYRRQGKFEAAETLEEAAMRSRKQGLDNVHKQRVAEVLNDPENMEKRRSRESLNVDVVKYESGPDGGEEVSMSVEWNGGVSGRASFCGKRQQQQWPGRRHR
Chain of UniProt Q8NG31 (Q8NG31 whole entry, looked up): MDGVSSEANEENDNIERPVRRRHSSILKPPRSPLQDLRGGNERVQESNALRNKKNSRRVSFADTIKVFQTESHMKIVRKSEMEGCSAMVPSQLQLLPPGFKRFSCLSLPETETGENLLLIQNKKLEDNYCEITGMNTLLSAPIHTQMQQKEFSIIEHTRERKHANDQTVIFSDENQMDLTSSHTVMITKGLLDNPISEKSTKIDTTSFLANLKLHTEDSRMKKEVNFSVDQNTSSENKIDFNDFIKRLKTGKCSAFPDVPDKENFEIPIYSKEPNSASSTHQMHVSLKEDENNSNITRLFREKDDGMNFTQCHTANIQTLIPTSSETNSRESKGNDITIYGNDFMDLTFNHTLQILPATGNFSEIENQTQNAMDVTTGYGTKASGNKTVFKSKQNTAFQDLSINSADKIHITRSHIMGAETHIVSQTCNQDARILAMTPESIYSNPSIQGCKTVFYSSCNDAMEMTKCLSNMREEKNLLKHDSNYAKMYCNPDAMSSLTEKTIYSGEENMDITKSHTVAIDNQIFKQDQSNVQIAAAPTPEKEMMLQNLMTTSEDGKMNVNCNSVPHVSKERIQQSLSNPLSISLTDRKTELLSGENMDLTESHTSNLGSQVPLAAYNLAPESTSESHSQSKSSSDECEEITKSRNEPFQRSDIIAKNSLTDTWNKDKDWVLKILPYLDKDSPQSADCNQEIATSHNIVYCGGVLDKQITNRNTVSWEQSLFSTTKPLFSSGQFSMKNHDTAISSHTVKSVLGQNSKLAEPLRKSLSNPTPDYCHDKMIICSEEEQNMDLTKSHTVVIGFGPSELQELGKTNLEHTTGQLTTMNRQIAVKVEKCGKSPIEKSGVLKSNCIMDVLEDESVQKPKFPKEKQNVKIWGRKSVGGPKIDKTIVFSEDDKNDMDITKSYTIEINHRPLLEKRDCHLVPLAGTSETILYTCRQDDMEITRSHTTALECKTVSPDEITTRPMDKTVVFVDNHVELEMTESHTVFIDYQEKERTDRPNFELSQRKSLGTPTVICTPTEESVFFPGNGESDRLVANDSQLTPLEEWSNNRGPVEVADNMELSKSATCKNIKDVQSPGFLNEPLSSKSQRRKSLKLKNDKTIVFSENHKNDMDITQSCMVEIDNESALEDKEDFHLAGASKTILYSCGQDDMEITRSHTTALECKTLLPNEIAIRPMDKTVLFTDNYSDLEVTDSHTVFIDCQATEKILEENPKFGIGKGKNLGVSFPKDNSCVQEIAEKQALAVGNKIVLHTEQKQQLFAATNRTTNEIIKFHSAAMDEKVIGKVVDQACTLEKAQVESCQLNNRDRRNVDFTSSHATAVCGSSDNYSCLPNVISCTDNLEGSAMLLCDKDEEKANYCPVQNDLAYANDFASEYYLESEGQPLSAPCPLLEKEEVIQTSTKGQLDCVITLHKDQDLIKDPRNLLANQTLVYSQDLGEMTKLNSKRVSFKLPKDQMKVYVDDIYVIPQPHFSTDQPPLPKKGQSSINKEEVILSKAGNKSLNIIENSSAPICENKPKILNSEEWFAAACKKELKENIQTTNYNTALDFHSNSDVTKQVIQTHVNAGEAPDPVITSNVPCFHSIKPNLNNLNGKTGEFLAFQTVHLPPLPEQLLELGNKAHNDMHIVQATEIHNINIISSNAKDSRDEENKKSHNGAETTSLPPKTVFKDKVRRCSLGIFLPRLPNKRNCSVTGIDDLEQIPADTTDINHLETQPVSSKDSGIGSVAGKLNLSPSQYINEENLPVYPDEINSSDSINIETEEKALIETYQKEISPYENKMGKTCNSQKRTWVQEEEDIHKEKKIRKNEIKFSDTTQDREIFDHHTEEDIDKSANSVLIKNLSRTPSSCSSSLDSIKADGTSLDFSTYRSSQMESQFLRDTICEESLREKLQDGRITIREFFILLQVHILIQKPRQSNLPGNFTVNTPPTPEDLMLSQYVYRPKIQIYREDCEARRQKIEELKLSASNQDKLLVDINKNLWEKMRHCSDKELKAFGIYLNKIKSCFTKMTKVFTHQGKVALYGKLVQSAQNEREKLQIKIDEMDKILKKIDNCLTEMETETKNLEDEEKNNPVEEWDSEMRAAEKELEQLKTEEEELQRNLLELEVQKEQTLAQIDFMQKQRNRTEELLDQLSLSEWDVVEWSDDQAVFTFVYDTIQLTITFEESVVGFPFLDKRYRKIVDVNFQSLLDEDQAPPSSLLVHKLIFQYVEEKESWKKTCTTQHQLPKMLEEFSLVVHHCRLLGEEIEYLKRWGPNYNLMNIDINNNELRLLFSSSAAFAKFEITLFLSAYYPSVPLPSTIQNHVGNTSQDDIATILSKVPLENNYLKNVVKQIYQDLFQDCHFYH
Chain of UniProt Q9HD34 (Q9HD34 whole entry, looked up): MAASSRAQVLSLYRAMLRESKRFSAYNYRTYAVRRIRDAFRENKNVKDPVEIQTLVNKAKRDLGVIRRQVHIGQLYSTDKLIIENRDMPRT
Chain of UniProt Q9Y448 (Q9Y448 whole entry, looked up): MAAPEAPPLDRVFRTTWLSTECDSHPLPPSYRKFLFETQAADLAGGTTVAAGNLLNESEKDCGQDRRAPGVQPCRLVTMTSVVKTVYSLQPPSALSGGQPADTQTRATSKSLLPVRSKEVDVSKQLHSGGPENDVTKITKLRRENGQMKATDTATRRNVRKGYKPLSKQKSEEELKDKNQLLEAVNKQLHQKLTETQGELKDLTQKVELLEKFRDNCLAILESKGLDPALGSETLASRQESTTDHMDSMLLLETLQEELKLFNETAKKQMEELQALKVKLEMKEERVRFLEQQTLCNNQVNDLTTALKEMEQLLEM

| Target | log2 fold change (erlotinib) | log2 fold change [1] | log2 fold change [2] | log2 fold change [3] | log2 fold change [4] | log2 fold change [5] | log2 fold change [6] | log2 fold change [7] | log2 fold change [8] | log2 fold change (IRAK-1-4 Inhibitor I) |
| --- | --- | --- | --- | --- | --- | --- | --- | --- | --- | --- |
| MRPL46 (UniProt Q9H2W6) | -0.027 | -0.01 | -0.039 | -0.124 | -0.069 | 0.023 | 0.089 | -0.009 | -0.064 | 0.035 |
| MAP4K4 isoform 3 (UniProt O95819) | -0.003 | -0.025 | 0.099 | 0.038 | -0.027 | -0.093 | -0.077 | 0.008 | -0.011 | 0.059 |
| LSS (UniProt P48449) | -0.023 | 0.057 | 0.001 | 0.053 | -0.005 | 0.037 | -0.006 | -0.094 | 0.019 | 0 |
| KIF26A (UniProt Q9ULI4) | 0.117 | -0.053 | -0.089 | 0.012 | -0.022 | -0.019 | 0.159 | 0.108 | 0.249 | 0.093 |
| MLST8 (UniProt Q9BVC4) | 0.038 | 0.008 | -0.041 | 0.015 | 0.012 | 0.015 | 0.002 | -0.091 | 0.033 | -0.001 |
| KMT2A isoform 3 (UniProt Q03164) | -0.022 | 0.351 | 0.041 | -0.047 | -0.014 | -0.069 | -0.004 | 0.005 | -0.06 | 0.07 |
| MAP2K5 (UniProt Q13163) | 0.16 | 0.153 | -0.024 | 0.142 | -0.097 | -0.015 | 0.06 | -0.007 | -0.024 | 0.144 |
| LYRM4 (UniProt Q9HD34) | -0.009 | 0.016 | 0.02 | -0.117 | -0.017 | -0.011 | -0.002 | -0.02 | 0.06 | 0.005 |
| KNL1 (UniProt Q8NG31) | -0.005 | -0.015 | 0.002 | 0 | -0.017 | 0.019 | -0.015 | 0.006 | -0.007 | 0.002 |
| MCU (UniProt Q8NE86) | 0.045 | -0.028 | -0.09 | 0.02 | 0.057 | -0.035 | 0.084 | 0.055 | 0.015 | 0.064 |
| MACROD1 (UniProt Q9BQ69) | 0.025 | 0.017 | 0.009 | 0.02 | 0.283 | -0.005 | -0.074 | 0.131 | -0.002 | 0.081 |
| MAD2L1BP isoform 3 (UniProt Q15013) | 0.067 | -0.081 | 0.002 | 0.078 | -0.015 | 0.005 | 0.063 | -0.029 | 0.263 (active) | -0.002 |
| LDAH isoform 2 (UniProt Q9H6V9) | -0.017 | -0.015 | -0.057 | -0.023 | 0.005 | -0.01 | -0.021 | -0.032 | 0 | 0.029 |
| L3HYPDH (UniProt Q96EM0) | -0.004 | 0.057 | 0.028 | -0.027 | 0.033 | -0.03 | -0.048 | 0 | 0.038 | 0.029 |
| LUC7L (UniProt Q9NQ29) | -0.024 | 0.021 | -0.097 | 0.015 | -0.067 | -0.023 | 0.01 | -0.02 | -0.004 | -0.026 |
| KLC1 isoform 6 (UniProt Q07866) | -0.02 | -0.023 | 0.002 | 0 | -0.033 | 0.002 | -0.007 | -0.027 | -0.01 | 0.011 |
| LAGE3 (UniProt Q14657) | 0.028 | 0.342 (active) | 0.074 | -0.008 | -0.092 | -0.018 | 0.091 | 0 | 0.022 | 0.06 |
| MRPL28 (UniProt Q13084) | -0.112 | -0.085 | 0.027 | 0.011 | -0.074 | 0.017 | 0.024 | 0.042 | -0.031 | -0.03 |
| MFF isoform 2 (UniProt Q9GZY8) | 0.006 | -0.056 | 0.021 | -0.009 | -0.014 | -0.035 | -0.005 | 0.024 | 0.037 | 0.018 |
| MAP7D3 (UniProt Q8IWC1) | 0.069 | 0.053 | 0.281 | 0.052 | -0.023 | -0.025 | 0.044 | -0.034 | -0.012 | -0.017 |
| MCMBP isoform 2 (UniProt Q9BTE3) | 0.084 | 0.027 | 0.282 | -0.168 | -0.156 | -0.051 | -0.411 | 0.024 | 0.055 | -0.016 |
| MAD2L2 (UniProt Q9UI95) | 0.173 | 0.004 | 0.209 | -0.035 | 0.035 | -0.09 | -0.101 | 0.094 | 0.102 | 0.004 |
| MAP2K2 (UniProt P36507) | 0.049 | 0.005 | 0.023 | -0.023 | -0.006 | 0.001 | 0.249 | 0.219 | 0.017 | 0 |
| MED12 isoform 2 (UniProt Q93074) | 0.007 | -0.037 | 0 | 0.009 | 0.008 | 0.004 | -0.025 | -0.013 | 0.011 | -0.035 |
| MRPL19 (UniProt P49406) | 0.02 | 0.079 | -0.041 | -0.003 | -0.007 | -0.032 | -0.019 | -0.014 | 0.005 | 0 |
| MRPL12 (UniProt P52815) | 0.046 | -0.02 | -0.013 | 0.041 | -0.015 | -0.015 | 0.014 | -0.007 | 0.077 | -0.029 |
| MIPEP (UniProt Q99797) | -0.048 | -0.06 | 0.005 | 0.021 | 0.019 | -0.029 | -0.008 | 0.006 | 0.005 | -0.004 |
| KLC4 isoform 3 (UniProt Q9NSK0) | 0 | -0.017 | 0.05 | 0 | 0 | 0.018 | -0.029 | -0.056 | 0.007 | -0.021 |
| KNSTRN (UniProt Q9Y448) | -0.007 | -0.003 | -0.018 | 0.006 | -0.018 | 0.015 | 0.012 | 0.036 | -0.061 | -0.039 |
| MBD2 (UniProt Q9UBB5) | 0.013 | -0.933 | -0.003 | 0.05 | -0.016 | 0.094 | 0.023 | -0.069 | -0.011 | 0.016 |

From the supplement of paper PMC10849652
